Results taken from PubChem BioAssay (NCATS).
Results filed as inconclusive are left out. Activity calls are given as the source filed them. Unless noted, the call rests on the fitted dose curve; in most records, active means well fitted curve in the direction sought with a large enough effect; inconclusive means small, poorly fitted or top-dose-only effect, or another doubt; inactive means no such curve, though single readings can be large; an effect the other way counts as inactive or inconclusive.

Experiments:
[1] = qHTS profiling of the MIPE4 collection as inhibitors of Plasmodium falciparum (HB3) proliferation (AID 743347; call rule not given here;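 further: plate controls were DMSO vehicle wells for no effect and artemisinin wells for full effect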); settings: P. falciparum HB3 in erythrocytes, SYBR Green DNA, 72 h; at 28.5 µM (top of the series) unless noted
Summary of the method: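 Erythrocytes infected with P. falciparum (0.3% parasitemia, 2.5% hematocrit) incubated with compounds 72 h at 37 C, 5% CO2. Lysis with saponin/Triton buffer containing SYBR Green I, overnight at room temperature in the dark; DNA fluorescence (485/535 nm) normalised to 0.29 uM artemisinin and DMSO.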

[2] = High-throughput drug toxicity screening in the BPDCN cell line Gen2.2 (AID 1224824; call rule not given here;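 further: cells exposed to compounds for 48 h before reading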); settings: Gen2.2 BPDCN cells; at 45.8 µM (top of the series) unless noted
Summary of the method: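 Readout is ATP luminescence from Gen2.2 cells after two days of drug exposure in serum-containing medium at 37 °C. Values express percent activity, with vehicle defining full signal and 9.2 uM bortezomib defining zero.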

[3] = High-throughput drug toxicity screening in the BPDCN cell line Cal-1 (AID 1224825; call rule not given here); settings: Cal-1 BPDCN cell viability, qHTS; at 45.8 µM (top of the series) unless noted
Summary of the method: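 Cal-1 cells, 500 per well in phenol-red-free RPMI with 10% FBS, exposed to compounds for 48 hours at 37C, 5% CO2. Viability read by CellTiter-Glo luminescence; percent activity normalized to DMSO (100%) and 9.2 uM bortezomib final (0%).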

[4] = qHTS assay for measurement of the activity of small molecule inhibitors on Zika virus induced Caspase-3 activity in human iPSC derived neural progenitor cells (hNPCs) (AID 1224857); further: % of control where 0% means no effect; nearly all actives have a fitted effect of over 65% in size
Summary of the method: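 hNPCs seeded 350 cells/well, cultured 16–20 h; compounds added 1 h before ZIKV (2 FFU/cell), 37 C 6 h. Caspase-Glo 3/7 luminescence after 30 min RT; % inhibition from induction scaled to uninfected (0%) and infected (100%) wells.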

[5] = qHTS assay for measurement of the activity of small molecule inhibitors on Zika virus induced Caspase-3 activity in human astrocytoma cells (AID 1224859);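 further: plate controls were ZIKV-infected untreated cells for no effect and uninfected cells for full effect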
Summary of the method: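 Luminescence read-out (Caspase-Glo 3/7, 30 min RT) of caspase activity in SNB-19 cells infected 6 h with ZIKV, 2 FFU/cell, after 1 h compound pretreatment; % inhibition from induction normalised to uninfected (0%) and infected (100%) wells.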

[6] = qHTS Screen of the MIPE 4.0 Collection Against Ewings Sarcoma (RDES) (AID 1259252); further: nearly all actives have a fitted effect of over 35% in size; further: potency means the concentration at half of the fitted maximal effect
Summary of the method: (§1)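 Viability screen: 48 h incubation at 37C, 95% humidity, 5% CO2 with serially titrated compound, followed by CellTiter-Glo readout.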

[7] = qHTS Screen of the MIPE 4.0 Collection Against Ewings Sarcoma (TC71) (AID 1259253); further: nearly all actives have a fitted effect of over 40% in size; further: potency means the concentration at half of the fitted maximal effect
Summary of the method: as §1

[8] = qHTS Screen of the MIPE 4.0 Collection Against Ewings Sarcoma (EW8) (AID 1259255); further: nearly all actives have a fitted effect of over 35% in size; further: potency means the concentration at half of the fitted maximal effect;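 on viability: 100% = DMSO-treated cells and 0% = medium-only wells without cells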
Summary of the method: as §1

[9] = qHTS Screen of the MIPE 4.0 Collection Against Ewings Sarcoma (TC32) (AID 1259256); further: nearly all actives have a fitted effect of over 45% in size; further: potency means the concentration at half of the fitted maximal effect
Summary of the method: as §1

[10] = qHTS assay to identify small molecule inhibitors of chordoma cells - UCH-1 (AID 1259355); further: on the % scale 0 is the no-effect control and ±100 the full control effect; nearly all actives have a fitted effect of over 55% in size
Summary of the method: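 Cells (800/well) were seeded and left overnight at 37 C, 5% CO2, then treated with drugs at 15 concentrations plus a combination mix of auranofin, camptothecin, doxorubicin, rubitecan and topotecan. Viability after 48hr was read by CellTiter-Glo luminescence.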

SMILES	growth, % of control [1]	cell viability, % of control (lower = more cytotoxic) [2]	viability (% of control) [3]	Potency [4]	Potency [5]	Potency [6]	Potency [7]	Potency [8]	Potency [9]	Potency [10]
CN1CCC(=C2c3ccccc3C=Cc3ccccc32)CC1	12.5%	106%	35%	inactive	inactive	9.35 µM (active)	16.6 µM (active)			
CC1(CN2CCC(n3c(=O)[nH]c4ccccc43)CC2)OCc2ccccc2-n2cccc21 (stereo not given)	7.33%	137%	102%	inactive	inactive	16.6 µM (active)	16.6 µM (active)	14.8 µM (active)	14.8 µM (active)	inactive
CCC1(C)CC(=O)NC1=O (stereo not given)	102%	184%	128%	inactive	inactive	inactive		inactive		inactive
CCC1(c2ccccc2)C(=O)NCNC1=O	91%	15.1%	8.03%	inactive	inactive	9.35 µM (active)	11.8 µM (active)	18.7 µM (active)	14.8 µM (active)	
O=C1c2c(O)ccc(O)c2C(=O)c2c(NCCNCCO)ccc(NCCNCCO)c21	0.795%	6.11%	2.98%	inactive	inactive	0.166 µM (active)	0.0935 µM (active)	0.059 µM (active)	inactive	
Clc1ccc2c(c1)C(N1CCNCC1)=Nc1ccccc1O2	67.9%	72.6%	102%	inactive	inactive	10.5 µM (active)		16.6 µM (active)	18.7 µM (active)	
O=C(c1ccc(OCCN2CCCCC2)cc1)c1c(-c2ccc(O)cc2)sc2cc(O)ccc12	9.13%	67.1%	40.4%	inactive	inactive	2.35 µM (active)	7.43 µM (active)		8.33 µM (active)	inactive
Cc1ccccc1N1C(=O)c2cc(S(N)(=O)=O)c(Cl)cc2NC1C (stereo not given)	72.5%	73.5%	108%	inactive	inactive	inactive		inactive	inactive	
C[C@](N)(Cc1ccc(O)c(O)c1)C(=O)O	86%	46.6%	66%	inactive	inactive	inactive	inactive	inactive	inactive	inactive
CN(C)C(=N)N=C(N)N	110%	165%	99.5%	inactive	inactive	inactive		inactive	inactive	inactive
CC(COc1ccccc1)N(CCCl)Cc1ccccc1 (stereo not given)		82.3%	45%	inactive	inactive	inactive		inactive	inactive	inactive
Cn1c(=O)c2c(ncn2C)n(C)c1=O	103%	150%	116%	inactive	inactive	inactive		inactive	inactive	
COc1ccc2c(c1)c(CC(=O)O)c(C)n2C(=O)c1ccc(Cl)cc1	83.6%	127%	104%	inactive	inactive	14.8 µM (active)		inactive		
CCN1CCCC1CNC(=O)c1cc(S(=O)(=O)CC)c(N)cc1OC (stereo not given)	101%	143%	55.1%	inactive	inactive	inactive		20.9 µM (active)		
CC(C)(C)C(=O)Oc1ccc(S(=O)(=O)Nc2ccccc2C(=O)NCC(=O)O)cc1	67.9%	103%	96%	inactive	inactive	inactive		inactive	inactive	inactive
Cc1cc(C(C)(C)C)cc(C)c1CC1=NCCN1		20.6%	12.2%	inactive	inactive	inactive		inactive	inactive	
CC(C)C(=O)Nc1ccc([N+](=O)[O-])c(C(F)(F)F)c1		58%	5.71%	inactive	inactive	7.43 µM (active)	10.5 µM (active)	13.2 µM (active)	13.2 µM (active)	inactive
COc1cc2c(c(OC)c1OC)-c1ccc(OC)c(=O)cc1[C@@H](NC(C)=O)CC2		10.1%	11.2%	inactive	inactive	inactive		inactive	inactive	
COc1ccc(C2CNC(=O)C2)cc1OC1CCCC1 (stereo not given)	98.4%	170%	117%	inactive	inactive	inactive		inactive	inactive	inactive
O=c1c(O)c(-c2ccc(O)c(O)c2)oc2cc(O)cc(O)c12	11.6%	108%	34.4%	inactive	inactive	10.5 µM (active)	18.7 µM (active)	13.2 µM (active)	20.9 µM (active)	inactive
COC(=O)Nc1nc2ccc(C(=O)c3cccs3)cc2[nH]1	80%	19.7%	10.7%	inactive	inactive	0.0037 µM (active)	0.0118 µM (active)	0.0047 µM (active)	inactive	
CC#C[C@]1(O)CC[C@H]2[C@@H]3CCC4=CC(=O)CCC4=C3[C@@H](c3ccc(N(C)C)cc3)C[C@@]21C	6.33%	6.18%	5.97%	inactive	inactive	0.187 µM (active)		0.418 µM (active)	0.264 µM (active)	
